# FLuc modulator: firefly luciferase modulation, counter-screen for miR-21 project; AID 588342; 360,000 compounds, 6.9% hits; P08659; purified FLuc, Km substrates, luminescence inhibition; Potency, µM (top dose mostly 57.5 µM), for the others: at the highest dose activity change, negative = inhibition, usual class: inhibitors;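 note: plate controls were vehicle for no effect and reference inhibitor for full effect; nearly all actives have a fitted effect of over 55% in size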
# Target sequence (P08659 whole entry, looked up): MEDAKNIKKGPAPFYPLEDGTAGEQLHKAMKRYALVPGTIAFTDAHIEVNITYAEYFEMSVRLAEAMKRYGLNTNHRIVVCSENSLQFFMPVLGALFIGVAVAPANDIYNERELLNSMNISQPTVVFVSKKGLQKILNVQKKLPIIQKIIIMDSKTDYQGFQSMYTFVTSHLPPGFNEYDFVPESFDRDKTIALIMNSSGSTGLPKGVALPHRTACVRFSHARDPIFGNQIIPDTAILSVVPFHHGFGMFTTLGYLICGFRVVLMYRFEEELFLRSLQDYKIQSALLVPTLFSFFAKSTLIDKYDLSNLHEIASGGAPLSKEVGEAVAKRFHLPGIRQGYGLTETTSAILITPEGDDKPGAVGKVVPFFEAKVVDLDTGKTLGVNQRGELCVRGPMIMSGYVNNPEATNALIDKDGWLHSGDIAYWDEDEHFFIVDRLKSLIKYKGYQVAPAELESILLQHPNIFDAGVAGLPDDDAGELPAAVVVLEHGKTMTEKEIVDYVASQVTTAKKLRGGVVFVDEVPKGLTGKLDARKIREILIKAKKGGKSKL
#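 Purified P. pyralis luciferase, 10 nM final, with Km-level 10 uM D-luciferin and 10 uM ATP in 50 mM Tris acetate pH 7.5, 10 mM Mg acetate, 0.01% Tween-20, 0.05% BSA; 6-point qHTS titration about 60 µM downward; luminescence read.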
# NPC1 prom act: activates the NPC1 promoter; Huh7 NPC1 promoter luciferase reporter, 24 h; AID 485313; 320,000 compounds, 2.4% hits; Potency, µM (highest dose often 9.22 µM), for inactives: top-dose activation, most hits filed as activators; note: % of control where 0% means no effect; nearly all actives have a fitted effect of over 60% in size
#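 In 1536-well qHTS, Huh7 cells harboring an NPC1 promoter–luciferase construct received compound for 24 h; activation was quantified by luminescence following luciferase reagent addition.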
# Rab9 prom act: activates the Rab9 promoter; 320,000 compounds, 2.8% hits; AID 485297; Huh7 Rab9 promoter-luciferase reporter, luminescence, 24 h; Potency, µM (doses to about 9.22 µM), for inactives: at the top dose activation, negative = inhibition, hits mostly activators; note: % of control where 0% means no effect; nearly all actives have a fitted effect of over 60% in size
#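 Measured in stably transfected Huh7 cells bearing a Rab9 promoter–luciferase construct: 24 h compound treatment at 37 °C, followed by luminescence detection.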
# SMN2 splice enh: increases expression of the SMN2 splice variant; HEK293 SMN2-luciferase splicing reporter, luminescence, 30-36 h; Potency, µM (highest dose often 46.1 µM), without a hit: at the highest dose activity change, positive = activation, actives largely listed as activators; 210,000 compounds, 2.8% hits; AID 1458; note: % of control where 0% means no effect; nearly all actives have a fitted effect of over 55% in size
#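 qHTS luciferase splicing reporter: luminescence rises when SMN2 exon 7 is included in transfected HEK293 cells. Compound exposure lasted 30-36 h at 37C, with 4.5 mM final sodium butyrate as control, followed by a ONE-Glo read.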
# ELG1 genotox: genotoxicity induction in ELG1-luciferase HEK293T cells. HEK293T ELG1-luciferase reporter, luminescence, 16 h. Potency, µM (series often up to 46 µM), for inactives: at the highest dose activity change, positive = activation, actives largely listed as activators. 330,000 compounds, 1.3% hits. AID 504466; note: % of control where 0% means no effect; nearly all actives have a fitted effect of over 60% in size
#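 ELG1-luciferase HEK293T cells, 2,000/well; compound pinned in; 16 hr, 37 °C, 5% CO2; ONE-Glo, 30 min RT; luminescence on CCD imager.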
# ELG1 repair inh: ELG1-dependent DNA repair inhibition; HEK293T ELG1-luciferase reporter, luminescence, 16 h; DNA damage induced by 5-fluorouridine; Potency, µM (series often up to 46.1 µM), without a hit: at the top dose activity change, negative = inhibition, most hits filed as inhibitors; 330,000 compounds, 2.3% hits; AID 504467; note: % is set by controls: 0 for no effect and ±100 for the full control effect; nearly all actives have a fitted effect of over 55% in size
#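 Luminescence from the luciferase reporter, measured 30 min after ONE-Glo reagent at room temperature, was the read-out. Beforehand, 2,000 cells per well were exposed for 16 hr at 37 °C to 5-fluorouridine together with compound or vehicle.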
# * hit, by the source's call; ? = inconclusive; · = not tested or not shown; [ ] = dose if it differs, or a comment. Most compounds without a hit are left out; they make up all but 9.3% or so of the library. Calls come from the whole dose curve; as a rule, active = well fitted curve in the direction sought with a large enough effect; inconclusive = small, poorly fitted or top-dose-only effect, or another doubt; inactive = no such curve, though single readings can be large; an effect the other way counts as inactive or inconclusive. Potency is the fitted concentration of half-maximal effect.
SMILES,FLuc modulator,NPC1 prom act,Rab9 prom act,SMN2 splice enh,ELG1 genotox,ELG1 repair inh
CC12CCC(C)(c3nc4ccccc4nc31)C2(C)C,0.4%,-1.5%,-2.6%,-1.2%,-2.3%,0.3%
Clc1ccc(CN2CCCCCCC2)cc1Cl,4.8%,-0.2%,-1.5%,?,0.1%,8.3%
CC(C)(C)C(=O)N/C(N)=N/c1nc2ccccc2o1,3.5%,0.891µM*,0.447µM*,·,?,?
CN1CCN(c2ccc(NC(=S)NC(=O)/C=C/c3ccco3)cc2)CC1,23.9µM*,?,?,·,?,?
O=C(Nc1ccccc1C(=O)O)c1ccccc1,?,1.8%,-3.5%,11.8%,17.2%,?
C[N+]1(NCC[N@@+]2(C)CCc3ccccc3C2)CCCCC1,·,·,·,-4.5%[9.22 µM],·,·
O=C(NCCc1ccccc1)c1ccccc1F,?,0.631µM*,0.282µM*,·,?,?
Nc1ccc(-c2nc3cc([N+](=O)[O-])ccc3o2)cc1,2.13µM*,1.41µM*,1.12µM*,·,14.5%,?
COc1ccc2c(c1)CCc1c(C(=O)Nc3ccc(OC)c(OC)c3)noc1-2,2.39µM*,10.8%,16.1%,-13.8%,1.6%,9.7%
Cc1cc(C)c2[nH]c(O)c(N=NC(=O)c3cc4c(s3)CCCC4)c2c1,-9.8%,-5.2%,-0.9%,-14.1%,0.8%,12.1%
CCOC(=O)C1=CN(Cc2cccc(Br)c2)S(=O)(=O)NC1C (stereo unspecified),·,·,·,·,0.4%,-2.4%
Cc1ccc(C)c(NC(=O)c2ccccc2O)c1,16.9µM*,4.0%,?,-2.6%,-11.9%,?
CCOc1ccc(NC(=O)Cn2cc(C(=O)c3ccc(OC)cc3)c(=O)c3cc4c(cc32)OCO4)cc1,-1.1%,·,·,-9.9%,·,·
CCCC(=O)NC1C2CC3CC(C2)CC1C3 (stereo unspecified),0.2%,3.4%,-5.7%,23.5%,0.0%,2.2%
COc1ccc2oc(C(=O)OCC(=O)Nc3cccc(S(=O)(=O)N4CCOCC4)c3)c(C)c2c1,?,0.4%,0.4%,·,1.0%,-2.3%
COc1ccccc1C(=O)Nc1ccc(OCC(=O)N2CCCCC2C)cc1 (stereo unspecified),12µM*,-4.8%,-0.2%,·,1.0%,-6.8%
Cc1ccc(-c2nc(NC(=O)CSc3nnc(C)s3)ns2)cc1,19µM*,8.1%,-6.8%,5.8%,3.5%,?
Cc1nnc(SCC(=O)Nc2cccnc2Cl)s1,6.8%,-0.4%,-1.0%,·,-1.3%,-2.9%
Cc1ccc(Cl)cc1NC(=O)Cn1c(=O)n(CCC(=O)NCc2ccc3c(c2)OCO3)c(=O)c2sccc21,-7.1%,·,·,-9.0%,·,·
CC(=O)Nc1cccc(NC(=O)c2oc3ccccc3c2C)c1,6.01µM*,3.16µM*,3.55µM*,11.2µM*,?,?
O=C(NCc1cccc(Cl)c1)c1cc2ccc3cccnc3c2[nH]1,-5.6%,·,·,·,·,·
Cc1occc1C(=O)N/N=C/c1ccc(OCc2ccccc2)cc1,?,?,2.82µM*,·,?,?
O=C1CCC(=O)N1c1ccc(CSc2nc3ccccc3[nH]2)cc1,?,13.2%,22.3%,-8.6%,?,?
O=c1c(Cl)c(Cl)cnn1-c1ccccc1,-2.1%,-44.7%,-53.1%,-85.6%,-5.7%,18.4µM*
COc1cc(/C=C2\SC(c3ccc(C)cc3)=NC2=O)ccc1O,2.69µM*,-2.2%,-10.0%,20.3%,?,10.5%
SMILES,FLuc modulator,NPC1 prom act,Rab9 prom act,SMN2 splice enh,ELG1 genotox,ELG1 repair inh
Cc1ccc(C(=O)NNC(=O)c2ccco2)cc1,16.9µM*,?,?,12.6µM*,?,?
Cc1ccc(NC(=S)c2nc3ccccc3[nH]2)cc1,0.675µM*,3.98µM*,0.631µM*,28.2µM*,?,?
CCCCCCSc1ccc(-c2nc3ccccn3c2NCCCC)cc1,?,-1.0%,0.6%,·,1.2%,9.3%
COc1ccc(NC(=O)CN(Cc2ccccc2)Cc2ccccc2)cc1S(N)(=O)=O,-1.2%,-2.8%,-7.2%,10.4%[1.84 µM],-0.3%,1.6%
CCOC(=O)c1ccc(NC(=O)COc2ccccc2CNCCc2ccccc2)cc1,-1.2%,-2.5%,1.1%,-26.5%,-1.9%,25.9µM*
COc1cccc(NC(=O)c2ccco2)c1,?,?,?,10µM*,14.6µM*,?
CC1CCCCN1C(=O)CSc1nc2cc3c(cc2c(=O)n1Cc1ccc2c(c1)OCO2)OCO3 (stereo unspecified),2.1%,-7.6%,5.3%,-28.4%,-7.7%,?
Cc1ccsc1C1NC(=O)c2c(sc3c2CCCC3)N1 (stereo unspecified),16.9µM*,?,?,15.8µM*,?,?
c1ccc(C2=Nc3ccccc3SC2c2nc3ccccc3[nH]2)cc1 (stereo unspecified),16.9µM*,·,·,?,·,·
c1cc(CNc2ccc3c(c2)OCCO3)ccn1,?,0.5%,1.2%,11.0%,18.4µM*,?
O=C(Nc1ccc(F)c(F)c1)c1ccc2c(c1)OCO2,9.53µM*,2.51µM*,?,12.7%,3.66µM*,?
CC(=O)NC(CC(=O)c1ccc([N+](=O)[O-])cc1)C(Cl)(Cl)Cl (stereo unspecified),-2.5%,-8.5%,-3.8%,12.8%,2.8%,0.8%
O=C(NN=C1CCCC1)NC1CCCCC1,-6.2%,-1.6%,-4.5%,7.5%,0.6%,6.9%
COc1ccc(/C=N/NC(=O)c2ccoc2C)cc1OC,?,?,?,12.6µM*,?,?
Cc1cccc(C2C=C(c3ccc(F)cc3)Nc3nc4ccccc4n32)c1 (stereo unspecified),5.36µM*,·,·,·,·,·
Cc1cc(/C=C(\C#N)C(=O)N2CCOCC2)c(C)n1C1CCCC1,1.07µM*,0.501µM*,0.316µM*,·,1.64µM*,?
CC(C)OC(=O)CCCN1C(=O)c2ccc(N)cc2C1=O,-10.8%,-1.7%,-6.1%,-17.8%,-1.6%,21.8%
Cc1ccc(/C=N/N2C(=O)C3C(C2=O)C2C=CC3C23CC3)o1 (stereo unspecified),?,12.7%,2.4%,7.3%,17.9%,?
Cc1ccccc1C(=O)/C=C1\NC(=O)CS1,-2.4%,-1.9%,2.0%,-19.0%,3.3%,3.3%
CSc1ccccc1C(=O)C1CCCN(Cc2cnn(-c3ccccc3)c2)C1 (stereo unspecified),5.1%,9.2%,5.6%,·,-9.1%,-17.6%
O=c1ccc(Oc2nc(N3CCOCC3)nc(N3CCOCC3)n2)nn1-c1ccccc1,6.7%,5.6%,-1.3%,-13.4%,10.2%,13µM*

# Source: PubChem BioAssay (National Center for Advancing Translational Sciences (NCATS))
